Assay results taken from PubChem BioAssay (NCI).
About 83,000 compounds went through this panel and 20% of them were active in at least one assay; those are over-represented in the sample as a whole.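 A percent growth of 40 corresponds to 60% growth inhibition; 0 means no net growth; -100 means all cells died. Active threshold: below 10.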 Unmarked numbers belong to inactive results. The source made the active and inactive calls.

How the values were obtained:
Assay in all cases: NCI-60 one-dose screen, 48 h (100 = growth as untreated, 0 = no growth, -100 = all killed)
SK-MEL-2 melanoma = conditions: 10 µM unless noted
EKVX NSCLC = conditions: 10 µM
SN12C renal = conditions: 10 µM unless noted
UO-31 renal = conditions: 10 µM unless noted
TK-10 renal = conditions: 10 µM unless noted
ACHN renal = conditions: 10 µM unless noted
A498 renal = conditions: 10 µM unless noted
CCRF-CEM leukemia = conditions: 10 µM
MOLT-4 leukemia = conditions: 10 µM unless noted
CAKI-1 renal = conditions: 10 µM unless noted

With [2H]c1nc(=Nc2cc(NC(=O)C=C)c(N(C)CCN(C)C)cc2OC)[nH]c(-c2cn(C([2H])([2H])[2H])c3ccccc23)c1[2H] the growth (SK-MEL-2 melanoma) was 55.8%, the growth (EKVX NSCLC) was 39.7% and the growth (SN12C renal) was 35.3%. The growth (UO-31 renal) was 24.2%, the growth (TK-10 renal) was 26.8% and the growth (ACHN renal) was 23.3%. For the same molecule, the growth (A498 renal) was 36.7%, the growth (CCRF-CEM leukemia) was 18.4% and the growth (MOLT-4 leukemia) was 13.3%.

Molecule O=C(Nc1cccc(Cn2c(=O)[nH]c3ccc(Oc4ncccn4)cc3c2=O)c1)c1cccc(F)c1 has a growth (SK-MEL-2 melanoma) of 74.3%, a growth (EKVX NSCLC) of 78.6% and a growth (SN12C renal) of 78%. For the same molecule, the growth (UO-31 renal) was 58.9%, the growth (TK-10 renal) was 81% and the growth (ACHN renal) was 80.9%. For the same molecule, the growth (A498 renal) was 66%, the growth (CCRF-CEM leukemia) was 75.7% and the growth (MOLT-4 leukemia) was 54.7%.

Molecule Cc1nnc(-c2cc3c(ccc4ccccc43)oc2=O)c2cn(-c3ccc(Cl)cc3)nc12 has a growth (SK-MEL-2 melanoma) of 95.4%, a growth (EKVX NSCLC) of 84% and a growth (SN12C renal) of 99.5%. For the same molecule, the growth (UO-31 renal) was 66.2%, the growth (TK-10 renal) was 151% and the growth (ACHN renal) was 97.5%. The growth (A498 renal) was 103%, the growth (CCRF-CEM leukemia) was 74.1% and the growth (MOLT-4 leukemia) was 75.4%.

COc1ccccc1CNCCCN1C(=O)c2ccc3c4c(ccc(c24)C1=O)C(=O)N(CCCNCc1ccccc1OC)C3=O was tested, and the growth (SK-MEL-2 melanoma) was -80.5% (active), the growth (EKVX NSCLC) was -63.6% (active) and the growth (SN12C renal) was -78.2% (active). For the same molecule, the growth (UO-31 renal) was -84% (active), the growth (TK-10 renal) was -77.9% (active) and the growth (ACHN renal) was -46.8% (active). For the same molecule, the growth (CAKI-1 renal) was -29.1% (active), the growth (CCRF-CEM leukemia) was -12.7% (active) and the growth (MOLT-4 leukemia) was -37% (active).

COc1ccc(-c2nc(SCC(C)C)nc(Nc3ccccc3)c2C#N)cc1 gave a growth (SK-MEL-2 melanoma) of 111%, a growth (EKVX NSCLC) of 85% and a growth (SN12C renal) of 60.2%. For the same molecule, the growth (UO-31 renal) was 56.8%, the growth (TK-10 renal) was 46.9% and the growth (ACHN renal) was 27.4%. The growth (A498 renal) was 75.2%, the growth (CCRF-CEM leukemia) was 64.6% and the growth (MOLT-4 leukemia) was 88.2%.

Work on NNC(=S)N1N=C(c2cc3ccccc3o2)CC1c1c[nH]c2ccccc12 (stereo not drawn) yielded a growth (SK-MEL-2 melanoma) of 60.1%, a growth (EKVX NSCLC) of 35.2% and a growth (SN12C renal) of 56.9%. It also gave a growth (UO-31 renal) of 24%, a growth (TK-10 renal) of 80.1% and a growth (ACHN renal) of 24%. For the same molecule, the growth (A498 renal) was 90.2%, the growth (CCRF-CEM leukemia) was 7.46% (active) and the growth (MOLT-4 leukemia) was 10.2%.

For C=C(NC(=O)[C@H](C(C)C)N(C)c1cccc2[nH]ccc12)C(=O)OC, the growth (SK-MEL-2 melanoma) was 104%, the growth (EKVX NSCLC) was 93.8% and the growth (SN12C renal) was 101%. For the same molecule, the growth (UO-31 renal) was 80.1%, the growth (TK-10 renal) was 94.2% and the growth (ACHN renal) was 101%. The growth (A498 renal) was 94.4%, the growth (CCRF-CEM leukemia) was 87.1% and the growth (MOLT-4 leukemia) was 107%.

With Cc1nc2c(nnn2-c2ccccc2)c2nc(-c3ccc(Cl)cc3)oc(=O)c12 the growth (SK-MEL-2 melanoma) was 107%, the growth (EKVX NSCLC) was 110% and the growth (SN12C renal) was 104%. For the same molecule, the growth (UO-31 renal) was 83%, the growth (TK-10 renal) was 108% and the growth (ACHN renal) was 107%. For the same molecule, the growth (A498 renal) was 105%, the growth (CCRF-CEM leukemia) was 103% and the growth (MOLT-4 leukemia) was 113%.

In the case of Cc1cc2c(-c3nc4ccccc4[nH]3)c(O)c(O)cc2c(O)c1-c1c(C)cc2c(-c3nc4ccccc4[nH]3)c(O)c(O)cc2c1O, the growth (SK-MEL-2 melanoma) was 7.6% (active), the growth (EKVX NSCLC) was 8.33% (active) and the growth (SN12C renal) was 9.17% (active). For the same molecule, the growth (UO-31 renal) was -30.6% (active), the growth (TK-10 renal) was -6.24% (active) and the growth (ACHN renal) was 1.78% (active). For the same molecule, the growth (A498 renal) was -3.57% (active), the growth (CCRF-CEM leukemia) was 3.98% (active) and the growth (MOLT-4 leukemia) was 2.22% (active).

COc1ccc2cc(C(C)C(=O)Nc3ccc(S(=O)(=O)Nc4cc(C)on4)cc3)ccc2c1 (stereo not drawn) showed a growth (SK-MEL-2 melanoma) of 117%, a growth (EKVX NSCLC) of 97.5% and a growth (SN12C renal) of 116%. The growth (UO-31 renal) was 90%, the growth (TK-10 renal) was 103% and the growth (ACHN renal) was 97.3%. It also gave a growth (CAKI-1 renal) of 86.4% and a growth (MOLT-4 leukemia) of 106%.

For C#CCCCCCCC[C@@H]1OC(=O)[C@H]([C@@H](C)CC)NC(=O)[C@H]([C@@H](C)CC)NC(=O)CC(=O)[C@@H]1C, the growth (SK-MEL-2 melanoma) was 106%, the growth (EKVX NSCLC) was 97.8% and the growth (SN12C renal) was 98.5%. It also gave a growth (UO-31 renal) of 67.3%, a growth (TK-10 renal) of 117% and a growth (ACHN renal) of 94%. The growth (A498 renal) was 92.7%, the growth (CCRF-CEM leukemia) was 89.8% and the growth (MOLT-4 leukemia) was 80.3%.

With Cc1cc2c(-c3nc4ccccc4n3C)c(O)c(O)cc2c(O)c1-c1c(C)cc2c(-c3nc4ccccc4n3C)c(O)c(O)cc2c1O the growth (SK-MEL-2 melanoma) was 37.2%, the growth (EKVX NSCLC) was 56.8% and the growth (SN12C renal) was 35.2%. It also gave a growth (UO-31 renal) of 76.3%, a growth (TK-10 renal) of 57.1% and a growth (ACHN renal) of 89.1%. The growth (A498 renal) was 28.5%, the growth (CCRF-CEM leukemia) was 20.5% and the growth (MOLT-4 leukemia) was 26.7%.

O=C(/C=C/c1c[nH]c2ccccc12)c1cc2ccccc2o1 was tested, and the growth (SK-MEL-2 melanoma) was 105%, the growth (EKVX NSCLC) was 84.4% and the growth (SN12C renal) was 101%. For the same molecule, the growth (UO-31 renal) was 60.2%, the growth (TK-10 renal) was 140% and the growth (ACHN renal) was 103%. For the same molecule, the growth (A498 renal) was 102%, the growth (CCRF-CEM leukemia) was 36.3% and the growth (MOLT-4 leukemia) was 75.3%.

CCCCCCCCCc1cc[n+](CC(=O)c2ccc([N+](=O)[O-])cc2)cc1 was tested, and the growth (SK-MEL-2 melanoma) was -73.9% (active), the growth (EKVX NSCLC) was 11.1% and the growth (SN12C renal) was -2.2% (active). It also gave a growth (UO-31 renal) of 35%, a growth (TK-10 renal) of 48.4% and a growth (ACHN renal) of 48.1%. The growth (CAKI-1 renal) was 74.9% and the growth (MOLT-4 leukemia) was 1.62% (active).

COc1ccccc1Nc1nnc(COc2ccc(CNC(=O)CCCC/C=C/C(C)C)cc2OC)o1 was tested, and the growth (SK-MEL-2 melanoma) was 102%, the growth (EKVX NSCLC) was 85% and the growth (SN12C renal) was 105%. It also gave a growth (UO-31 renal) of 75.2%, a growth (TK-10 renal) of 103% and a growth (ACHN renal) of 95.7%. For the same molecule, the growth (A498 renal) was 103%, the growth (CCRF-CEM leukemia) was 92% and the growth (MOLT-4 leukemia) was 76.7%.
